Assay results reported in article PMC5540273 (PLoS ONE, 2017).

What was measured:
Details in all cases: concentration: 1 μM, replicates: in singlicate; n = 1
MAP3K15 = test system: MAP3K15
MAP3K1 = test system: MAP3K1
MAP3K2 = test system: MAP3K2
MAP3K3 = test system: MAP3K3
MAP3K4 = test system: MAP3K4
MAP4K2 = test system: MAP4K2
MAP4K3 = test system: MAP4K3
MAP4K4 = test system: MAP4K4
MAP4K5 = test system: MAP4K5
MAPKAPK2 = test system: MAPKAPK2
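Also: KINOMEscan kinase panel screen.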

Compound	%Inh (MAP3K15)	%Inh (MAP3K1)	%Inh (MAP3K2)	%Inh (MAP3K3)	%Inh (MAP3K4)	%Inh (MAP4K2)	%Inh (MAP4K3)	%Inh (MAP4K4)	%Inh (MAP4K5)	%Inh (MAPKAPK2)
Cn1cc(-c2ccc3c(c2)CCN3C(=O)Cc2cc(F)cc(C(F)(F)F)c2)c2c(N)ncnc21 [GSK2635225]	0%	3%	33%	12%	41%	0%	25%	0%	31%	10%
Cc1ccc(C)c(NC(=O)Nc2ccc(C)c(-c3ccc(C(=O)Nc4ccncc4)cc3)c2)c1 [GSK1398473]	83%	9%	30%	0%	43%	0%	2%	9%	5%	5%
COc1cc(Nc2ccnc3cc(-c4ccncc4)ccc23)cc(OC)c1OC.Cl [GW494610]	7%	8%	25%	30%	0%	13%	0%	83%	55%	13%
NCCC(NC(=O)c1cc(Br)c(-c2ccnc3[nH]ccc23)s1)c1ccccc1.O=C(O)C(F)(F)F.O=C(O)C(F)(F)F (centres unmarked) [GSK1307810]	65%	16%	38%	2%	0%	23%	15%	45%	0%	0%
CN(c1ccc(F)c(NC(=O)c2cccc(OC(C)(C)C#N)c2Cl)c1)c1ccc2nc(NC(=O)C3CC3)sc2n1	0%	0%	0%	15%	0%	0%	0%	75%	0%	0%
CS(=O)(=O)c1cccc(CNc2nc(Nc3ccc4c(c3)CCC(=O)N4)ncc2C(F)(F)F)c1	0%	0%	62%	46%	81%	0%	0%	41%	0%	0%
Cc1ccccc1CC(=O)N1CCc2cc(-c3cn(C)c4ncnc(N)c34)ccc21 [GSK2603346]	20%	19%	88%	62%	90%	29%	97.8%	0%	88%	7%
CCn1cnc2c(NCc3ccccc3)ncnc21 [SKF-96418]	22%	16%	14%	0%	2%	0%	0%	0%	0%	0%
